TTR transcr act: TTR transcription activators in neuroblastoma reporter cells, primary screen, cell-based, luminescence, SH-SY5Y, TTR promoter Gaussia luciferase; hit rate 1.3% among 92,000; 100% = recombinant luciferase protein wells; AID 1117267, 2014; activation, % at 16.7 µM;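 active means activation above the mean of all tested compounds plus 3 SD, cut at about 9.5% in these data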;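 further: cells exposed to compounds for one day before reading; 0% = median of all test compound wells on the plate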
HuH7 TTR inh: TTR promoter reporter inhibitors in hepatoma cells, counter-screen for TTR transcription activator project, cell-based, luminescence, HuH7 hepatoma. shares compounds with TTR transcr act. HuH7 TTR promoter-Gaussia luciferase reporter. inhibition, % at 16.7 µM. hit rate 4% among 1,100. AID 1117279, 2014;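 active means average inhibition above the solvent-only control wells' mean plus 3 SD, cut at about 15% in these data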;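 further: 0% = cells with DMSO only and 100% = cells with inhibitor control FD; inhibitors lower well luminescence so higher value means more inhibition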
TTR act confirm: TTR transcription activators, retest, confirmation, cell-based, luminescence, SH-SY5Y, triplicate. activation, % at 16.7 µM. shares compounds with TTR transcr act. AID 1117280, 2014. 1,100 tested, under 10 active. SHSY5Y TTR promoter Gaussia luciferase; 100% = purified Lucia enzyme wells, no cells;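 active means mean activation above a set limit taken from the earlier primary screen, cut at about 11% in these data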;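 further: 0% = DMSO-treated cells and 100% = recombinant Lucia luciferase without cells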
Numbers without * were called inactive. Many of the other results were omitted from the sample, so hits are more common in it than they were.

SMILES | TTR transcr act | others
COc1ccc(C2c3c(ccc4ccccc34)Oc3ncn4nc(-c5ccco5)nc4c32)cc1 (stereo not drawn) | 3.4
COC(=O)CC1C(=O)NCCN1C(=O)OC(C)(C)C (stereo not drawn) | -1.5
COc1ccc(/C=C(\C#N)C(=O)Nc2cc(C)c(Cl)cc2OC)cc1O | 12.5* | HuH7 TTR inh=-3.6;TTR act confirm=-0.1
CC(=O)c1c(C)nc(C)nc1NC(=O)Cc1ccccc1 | 1.4
CCOC(=O)C1CCN(S(=O)(=O)c2ccc3[nH]c(=O)oc3c2)CC1 | 0.7
Nc1c(C(=O)N2CCN(c3ccccc3)CC2)nnn1Cc1ccc(Cl)cc1 | -1.2
O=C(OCCCCSc1nnc(-c2cccc3ccccc23)o1)c1ccc(F)cc1 | 2.0
COC(=O)c1ccc(NC(=O)C[n+]2ccccc2)cc1 | 10.2* | HuH7 TTR inh=-12.9;TTR act confirm=1.6
O=C(COC(=O)CSc1ccc([N+](=O)[O-])cc1)NCCCc1ccccc1 | 1.5
CCn1c(O)c(N=NC(=O)c2cccs2)c2ccccc21 | 0.1
Cc1cccc(NC(=O)Cn2nc(-c3cccs3)ccc2=O)c1C | -1.1
Cc1ccc(NC(=O)CSc2nc(N)cc(=O)[nH]2)cc1S(=O)(=O)N1CCCCCC1 | 0.9
CCN(c1ccccc1)S(=O)(=O)c1cccc(C(=O)NCC(c2ccc(F)cc2)N2CCOCC2)c1 (stereo not drawn) | -2.0
Cc1nn2c(-c3ccccc3)c(-c3ccccc3)nc2[nH]c1=O | -0.5
O=C(CN1C(=O)N/C(=C\c2ccccc2OCc2ccc(C(=O)O)cc2)C1=O)Nc1ccc(F)cc1 | -1.8
O=C(O)CCc1nn2cc(-c3ccccc3)nc2[nH]c1=O | -0.8
CCOc1ncccc1C(=O)Nc1ccccc1N1CCOCC1 | -2.0
O=C(Cc1ccccc1)Nc1cccc(-c2nnc(-c3ccco3)o2)c1 | -3.9
CCOC(=O)Cn1c(=O)oc2cc(S(=O)(=O)N3CCc4ccccc43)ccc21 | 14.5* | HuH7 TTR inh=-3.6;TTR act confirm=-0.4
COc1ccc(S(=O)(=O)N2CCN(Cc3ccccc3OC)CC2)cc1 | -1.1
O=C(OCc1cn(Cc2ccccc2)nn1)N1CCCC1 | 2.8
C[C@@H]1CN([C@H](C)CO)C(=O)CCCn2nncc2CO[C@H]1CN(C)C(=O)c1ccncc1 | -2.0
COc1ccc(NC(=O)CNC(=O)Cc2ccccc2)cc1 | -1.9
CN(C)Cc1cc2ccccc2c2c1COC2 | 12.2* | HuH7 TTR inh=-13.5;TTR act confirm=-0.6
CCOC(=O)C(=O)Nc1ccccc1C#N | 24.8* | HuH7 TTR inh=-3.4;TTR act confirm=2.1
SMILES | TTR transcr act | others
O=C(Nc1ccccc1C(F)(F)F)O[C@@H]1CC[C@@]23CCCN2C(=O)CCC[C@H]3C1 | -0.4
NC(=O)c1oc2ccccc2c1NC(=O)c1nc2ccccc2s1 | -0.8
CC1C(=O)N(Cc2cn(CCC3OCCO3)nn2)CCS(=O)(=O)N1Cc1ccc(-c2ccncc2)cc1 (stereo not drawn) | -1.6
C/C(=N\O)c1ccn(S(=O)(=O)c2ccc(Cl)cc2)c1 | 26.2* | HuH7 TTR inh=-23.1;TTR act confirm=3.8
COc1ccc(NC(=S)Nc2ccc(S(=O)(=O)N3CCCCC3)cc2)cc1 | 12.1* | HuH7 TTR inh=12.4;TTR act confirm=-0.1
Cc1cc2ccc3ccccc3c2cc1CN(C)C | 5.7
CC(C)(C)c1ccc(SCCc2ccccn2)cc1 | 1.5
COC(=O)C1(C(C[N+](=O)[O-])c2ccc(C)cc2)C(=O)NCC1c1ccco1 (stereo not drawn) | 0.4
O=S1(=O)[C@H]2C[C@@H]3C=C[C@@]2(CN1Cc1ccc(Cl)cc1)O3 | 17.4* | HuH7 TTR inh=-11.8;TTR act confirm=-0.1
CCCc1nc2sc3ccccc3c(=O)c2c(=O)n1Cc1ccccc1 | -0.6
O=C(Nc1c(F)c(F)c(F)c(F)c1F)OC[C@@H]1CSCCS(=O)(=O)N1 | -0.9
COCCNC(=O)C1c2cc(OC)c(OC)cc2C(=O)N(C)C1c1cccnc1 (stereo not drawn) | 3.0
Cc1ccc(NC(=O)c2ncn(CCCNCC3CCCCC3)n2)cc1C | 1.6
Cc1ccc(S(=O)(=O)N(C)C[C@H]2Oc3ccc(NC(=O)C4CCCCC4)cc3C(=O)N([C@H](C)CO)C[C@H]2C)cc1 | -1.2
COc1ccc(C(C(=O)NCc2ccccc2)n2c(-c3ccncc3)nc3ccccc32)cc1 (stereo not drawn) | -0.1
Cc1ccccc1OCC(=O)NNC(=S)NC(=O)c1ccco1 | 0.8
Cc1nc(NCCCn2ccnc2)c2oc3ccccc3c2n1 | 48.5* | HuH7 TTR inh=-0.9;TTR act confirm=0.7
Cc1nc(C)c(-c2ccc(SCc3ccc(Cl)cc3)nn2)s1 | -1.9
O=C(N[C@@H](Cc1ccc(Br)cc1)C(=O)O)OCC1c2ccccc2-c2ccccc21 | -0.2
C=CC[C@]1(O)C(=O)N(c2ccccc2)c2ccccc21 | -0.7
COc1ccc(/C(N)=N/OC(=O)COc2ccccc2Cl)cc1 | 0.4
COc1cccc(-c2ccc(C3=CC(=O)CC(C)(C)C3=O)cc2)c1OC | -1.1
CCN(CC)c1ccc(N=Cc2ccccc2[N+](=O)[O-])cc1 | -3.0
CCCCCCCCN1C(=O)[C@@H](CC(=O)N2CCCCC2)C[C@@]2(C(=O)OC)C1=C[C@H](C(C)C)O[C@@H]2C1CC1 | 0.4
CCOc1ccc(NC(=O)CC(NCc2ccccn2)C(=O)O)cc1 (stereo not drawn) | 4.0
SMILES | TTR transcr act | others
COc1ccc(C(=O)N/N=C/c2ccc(OC(=O)c3cccc4ccccc34)c([N+](=O)[O-])c2)cc1 | -2.5
C[C@H](CO)N1C[C@H](C)[C@H](CN(C)S(=O)(=O)c2cccc(C#N)c2)OCc2cnnn2CCCC1=O | 0.8
COc1ccc(CCC(=O)NNC(=O)Nc2ccc(C(C)C)cc2)cc1 | -1.0
COC(=O)C(CN)CN1C(=O)c2ccccc2C1=O (stereo not drawn) | 0.0
CCOC(=O)c1cn(Cc2ccccc2)nn1 | 0.5
CC(C)(C)c1ccc(C(=O)Nc2ccc(C(=O)N3CCOCC3)cc2)cc1 | -0.1
Cc1cccc(NC(=O)CSc2nnc(NC(=O)c3ccco3)s2)c1 | 11.2* | HuH7 TTR inh=-28.7;TTR act confirm=3.1
COc1ccccc1N1CCN(C(=O)C(CC(C)C)NC(=O)C2CCCCC2)CC1 (stereo not drawn) | 21.4* | HuH7 TTR inh=-9.7;TTR act confirm=-0.2
CCO[C@@H]1OC(C(=O)N2CCOCC2)=C[C@H](C(C)(C)C)[C@H]1CCCO | -0.5
CC1=C(C(=O)N2CCOCC2)CC(CC(=O)NCCc2ccccn2)C(=O)N1CCC1=CCCCC1 (stereo not drawn) | -1.1
CCOC(=O)CCCNC(=O)O[C@@H]1CC[C@@]23CCCN2C(=O)CCC[C@H]3C1 | 3.7
CC(C)(C)NC(=O)[C@H](c1cccnc1)N(C(=O)c1ccco1)c1ccc(C(C)(C)C)cc1 | -2.4
Cc1cc(-c2ccccc2)nc(-c2ccccc2)c1C | 19.2* | HuH7 TTR inh=-20.2;TTR act confirm=0.1
CC1(C)CC(=O)C(C=NCCN2CCN(C(=O)CCl)CC2)=C(O)C1 | 11.8* | HuH7 TTR inh=1.9;TTR act confirm=-1.6

Screening results deposited in PubChem by The Scripps Research Institute Molecular Screening Center.
